Screening data (PubChem BioAssay)
IL1B secr inh = blocks inflammasome-driven IL-1 beta release; THP-1 LPS/ATP IL-1B secretion, AlphaLISA, 16 h; stronger effect = lower value; activity change, % at 57.5 µM; hit rate 4.7% among 360,000; in the data active = activity change below about -50%; inconclusive = mostly about -30% to -49%
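Secreted IL-1B measured by AlphaLISA bead assay after 16 h compound exposure of THP-1 cells; compounds (final up to 57.5 uM) added 1 h before LPS (250 ng/mL) and ATP (1.25 mM) stimulation; lower signal means less secretion.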
Gal4-VP16 FLuc = Gal4-VP16 reporter inhibition counter-screen. Drosophila S2 Gal4-VP16 UAS-luciferase, luminescence, 20 h. AID 2546. hit rate 3.5% among 310,000. Potency, µM (titrated, usually from 53.6 µM), for the others: top-dose activity, negative = inhibition, actives largely listed as inhibitors;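 also: Gal4-VP16 expression switched on by copper sulfate through the metallothionein promoter; potency is read from the fitted curve at half-maximal effect; nearly all actives have a fitted effect of over 50% in size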
RORg inh = blocks mouse ROR gamma transcriptional activity. P51450. Drosophila S2 Gal4-RORgamma UAS-luciferase reporter, 20 h. hit rate 5.4% among 310,000. Potency, µM (series often up to 53.6 µM), inactives show at the top dose activity change, negative = inhibition, usual class: inhibitors; also: potency is read from the fitted curve at half-maximal effect; nearly all actives have a fitted effect of over 60% in size
Target sequence (P51450 whole entry, looked up, the tested form may be a part): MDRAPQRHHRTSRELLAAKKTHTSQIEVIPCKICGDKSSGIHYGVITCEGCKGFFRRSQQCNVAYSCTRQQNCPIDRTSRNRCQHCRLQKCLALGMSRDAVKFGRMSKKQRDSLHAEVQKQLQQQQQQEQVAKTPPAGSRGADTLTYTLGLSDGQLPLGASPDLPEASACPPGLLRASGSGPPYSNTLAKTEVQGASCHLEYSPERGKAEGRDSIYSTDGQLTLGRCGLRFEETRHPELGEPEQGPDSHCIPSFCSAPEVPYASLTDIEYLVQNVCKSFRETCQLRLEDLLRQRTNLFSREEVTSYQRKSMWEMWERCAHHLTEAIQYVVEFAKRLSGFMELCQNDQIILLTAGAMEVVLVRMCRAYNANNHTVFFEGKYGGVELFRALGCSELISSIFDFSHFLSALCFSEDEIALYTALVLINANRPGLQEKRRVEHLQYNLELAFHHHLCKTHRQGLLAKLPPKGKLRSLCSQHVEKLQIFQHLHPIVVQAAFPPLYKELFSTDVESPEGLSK
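In this cell-based reporter format, copper sulfate (700 uM final) drives Gal4–ROR gamma fusion expression from a metallothionein promoter in Drosophila Schneider cells; compounds preincubated 1 hr, reporter read after 20 hr at ambient temperature.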
LDHA inh = inhibitors of human lactate dehydrogenase A. activity change, % (values are at about 110 or 230 µM). AID 1347041. P00338. hit rate 0.15% among 480,000. purified LDHA, NADH/diaphorase-resazurin fluorescence; stronger effect = lower value; in the data active = activity change below about -30%; inconclusive = mostly about -25% to -30%;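 also: plate controls were DMSO wells for no effect and wells without enzyme for full effect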
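Human LDH5 (2 nM) was incubated with 0.06 mM NADH and 0.2 mM pyruvate for 5 min at room temperature in Tris pH 7.4. Remaining NADH was coupled through diaphorase/resazurin, and resorufin fluorescence was read at 0 and 20 min.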
TDP1 cell CPT = DT40-hTDP1 cell growth loss with CPT | Potency, µM (titrated, usually from 46.2 µM), for inactives: at the top dose activity change, negative = growth inhibition, hits mostly inhibitors | chicken DT40 Tdp1-/-;hTDP1 cells + 20 nM CPT, ATP luminescence, 48 h | hit rate 12% among 420,000; also: potency is read from the fitted curve at half-maximal effect; nearly all actives have a fitted effect of over 55% in size
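Chicken DT40 Tdp1-/- cells complemented with human TDP1, 400 cells/well, exposed to compounds plus 20 nM camptothecin for at least 48 h at 37 C; viability read as ATP content by CellTiter-Glo luminescence.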
TDP1 cell noCPT = qHTS for Inhibitors of human tyrosyl-DNA phosphodiesterase 1 (TDP1): qHTS in cells in absence of CPT; DT40 Tdp1-/- hTDP1 cells, no CPT, ATP luminescence, 48 h; Potency, µM (highest dose often 46.2 µM), for inactives: top-dose activity change, negative = growth inhibition, hits mostly inhibitors; hit rate 15% among 420,000; also: potency is read from the fitted curve at half-maximal effect; nearly all actives have a fitted effect of over 55% in size
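No-CPT arm: Tdp1-/-;hTDP1 DT40 cells (400/well) plus compounds, incubated ≥48 hr at 37 °C. Readout CellTiter-Glo luminescence.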
Numbers without * were called inactive. A selection: hits, their analogues and other compounds. The true share with any hit is near 18%. Unless noted, calls follow the shape of the dose curve; as a rule, active = well fitted curve in the direction sought with a large enough effect; inconclusive = small, poorly fitted or top-dose-only effect, or another doubt; inactive = no such curve, though single readings can be large; an effect the other way counts as inactive or inconclusive. Unless noted, % is scaled to controls: 0 for no effect and ±100 for the full control effect.

What do the screens show for `Cc1cccc(C)c1NC(=O)C(c1ccccc1OC(F)(F)F)N1CCN(c2ccc(F)cc2)CC1` (stereo not given)?
IL1B secr inh: -6; LDHA inh: 3; TDP1 cell CPT: inconclusive; TDP1 cell noCPT: inconclusive

Results for COC(=O)C1=C(C)N(c2ccc(C)c(C)c2)/C(=C/c2cccs2)C1=O ?
IL1B secr inh: 2; Gal4-VP16 FLuc: 2%; RORg inh: -8%; LDHA inh: -7; TDP1 cell CPT: 16µM*; TDP1 cell noCPT: 16µM*

What do the screens show for `CCC(=O)Nc1ccc(-c2nc3ncccc3o2)cc1C`?
LDHA inh: -12; TDP1 cell CPT: 1%; TDP1 cell noCPT: -4%

How did CC1=C(c2ccc(C)cc2)S(=O)(=O)NC1=NCc1cccc(F)c1 do in these assays?
LDHA inh: -5; TDP1 cell CPT: -21%; TDP1 cell noCPT: inconclusive

How did CCOC(=O)C1=CCC(c2ccccc2)N(S(=O)(=O)c2ccc(C)cc2)[C@H]1CC (stereo not given in full) do in these assays?
IL1B secr inh: 10; LDHA inh: -3; TDP1 cell CPT: 21µM*; TDP1 cell noCPT: 16µM*

What do the screens show for `O=C(N=Nc1c(O)[nH]c2ccc(Br)cc12)c1ccccc1-n1cccc1`?
IL1B secr inh: 2; Gal4-VP16 FLuc: 8%; RORg inh: -27%; LDHA inh: 4; TDP1 cell CPT: 4.6µM*; TDP1 cell noCPT: 2.6µM*

How did O=C(O)c1cccc(OCc2nnnn2-c2ccc(Cl)c(Cl)c2)c1 do in these assays?
LDHA inh: -2

Results for Cc1ccc(-c2[nH]c(-c3ccc(C(=O)O)cc3)nc2-c2ccccc2)cc1 ?
IL1B secr inh: 48; Gal4-VP16 FLuc: -7%; RORg inh: 27%; LDHA inh: -8; TDP1 cell CPT: -11%; TDP1 cell noCPT: -18%

Results for CCCCc1ccc(NC(=O)C2CCCC2)cc1 ?
IL1B secr inh: -67*; LDHA inh: -6; TDP1 cell CPT: inconclusive; TDP1 cell noCPT: inconclusive

What do the screens show for `COC(=O)c1sc(S(=O)(=O)N2CCN(c3ccccc3F)CC2)c(C(=O)OC)c1C`?
IL1B secr inh: 2; LDHA inh: -3; TDP1 cell CPT: 15µM*; TDP1 cell noCPT: inconclusive

How did O=c1[nH]nc(N2CCOCC2)c(=O)[nH]1 do in these assays?
IL1B secr inh: 1; Gal4-VP16 FLuc: 2%; RORg inh: -1%; LDHA inh: -6; TDP1 cell CPT: inconclusive; TDP1 cell noCPT: 16µM*

Results for Cc1c(/C=C/c2ccnc3ccccc23)ccc(N(C)C)c1C ?
LDHA inh: 3; TDP1 cell CPT: inconclusive; TDP1 cell noCPT: 11µM*

What do the screens show for `O=C(NCCN1CCCCC1)c1nc(-c2ccc3cc[nH]c3c2)no1`?
LDHA inh: 12

What do the screens show for `CCCn1c(/N=C/c2c[nH]c3ccccc23)nc2ccccc21`?
IL1B secr inh: inconclusive; Gal4-VP16 FLuc: -18%; RORg inh: -35%; LDHA inh: 4; TDP1 cell CPT: -17%; TDP1 cell noCPT: -8%

Results for O=C(NC1CCC(=O)N(CCSc2ccccc2)CC1)OCc1ccccc1 (stereo not given) ?
IL1B secr inh: 15; Gal4-VP16 FLuc: 13%; RORg inh: 35%; LDHA inh: -8; TDP1 cell CPT: inconclusive; TDP1 cell noCPT: 16µM*

How did CCOc1ccc2nc(SCC(=O)N3CCCc4ccccc43)sc2c1 do in these assays?
IL1B secr inh: 31; Gal4-VP16 FLuc: 4%; RORg inh: 10%; LDHA inh: 1; TDP1 cell CPT: inconclusive; TDP1 cell noCPT: inconclusive
